Consider 76 compounds from ChEMBL document CHEMBL3988442, “University of Dundee, Small-Polar-MMV Screening Library” (2021).

Molecules are shown by their SMILES. The whole screen tested about 69,000 compounds, of which about 420 (0.61%) showed an effect of 50% or more. Shown is part of a subset that was picked to be rich in strong results.

The experiment has as its target T1, Histidine--tRNA ligase (Leishmania infantum) (UniProt A4I591).
T1 sequence (whole entry): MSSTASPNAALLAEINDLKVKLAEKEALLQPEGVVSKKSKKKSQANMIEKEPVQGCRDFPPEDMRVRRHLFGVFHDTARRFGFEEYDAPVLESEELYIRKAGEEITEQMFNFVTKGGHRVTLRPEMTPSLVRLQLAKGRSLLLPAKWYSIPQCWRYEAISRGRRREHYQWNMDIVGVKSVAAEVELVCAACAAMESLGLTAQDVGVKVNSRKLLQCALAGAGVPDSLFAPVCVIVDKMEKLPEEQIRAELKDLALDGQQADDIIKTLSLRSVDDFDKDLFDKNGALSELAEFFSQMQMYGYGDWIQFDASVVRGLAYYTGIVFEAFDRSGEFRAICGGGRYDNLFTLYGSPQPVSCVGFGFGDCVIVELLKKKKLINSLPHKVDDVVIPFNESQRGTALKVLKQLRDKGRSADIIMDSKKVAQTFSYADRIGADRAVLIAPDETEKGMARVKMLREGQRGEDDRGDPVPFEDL
As to the kind of experiment: Leishmania infantum Histidine tRNA synthetase (LdHisRS). The class given is functional. Also noted: scale not given: in the data most compounds retested in dose-response had high values. The note with it: 30 µM.
`NC(=O)c1ccccc1-n1cc(-c2cccc(C(=O)O)c2)cn1`: the Percent Effect turned out to be 52.6%. The figure for `CN1CCN(Cc2nnc(C3CCN(CC4CC4)CC3)n2C)CC1` is 21.1%; for `NC(=O)c1ccc(N2CCCCC2)c(NC(=O)c2cc(F)ccc2F)c1` it is 18.3%. For `COCCNC(=O)Cn1c(-c2ccco2)cc2cccnc21`, the Percent Effect turned out to be 14.8%.

Regarding `COc1ccccc1C1(CNCc2cccc(O)c2)CCOCC1`, the Percent Effect came to 109%.

Turning to `CN1C[C@H]2CN(Cc3cccc(OC(F)(F)F)c3)CCN2C1=O`, the Percent Effect was 21.6%.

In the case of `O=C1CC[C@H]2[C@H](CCN2C(=O)C2CCOCC2)N1Cc1ccncc1`, the Percent Effect was 17.5%. For `O=C1CC(c2ccccc2C(F)(F)F)c2sc(N3CCOCC3)nc2N1` (stereo unspecified), the Percent Effect turned out to be 5%. As to `Cc1ccc(-n2c(COCC(=O)O)nc3c(C)cccc32)nc1`, the Percent Effect was 25%. The figure for `Cc1ccc(NC2CCN(C(=O)c3c(C)noc3C)CC2)nn1` is 28%.

On to `Cc1nc(-c2ccco2)ccc1C(=O)N1CCc2nnc(N)cc2C1`, for which the Percent Effect was 2.63%. As for `O=C(NCc1ccco1)[C@@H]1CC[C@@H]2[C@@H](CCN2CC2CC2)O1`, the figure is 23.3%; as for `CCN(C(=O)c1nc2c(s1)CCCN2Cc1ccccc1)C(C)C`, 74.4%; as for `COc1cccc(C2CC(=O)Nc3nc(N4CCCCC4)sc32)c1OC` (stereo unspecified), 120%. The figure for `Cc1cnc(NC(=O)c2csc(NC3CCCC3)n2)s1` is 21.4%.

Take `Cc1cccnc1NC(=O)C1CSc2ncc(C)c(=O)n2C1` (stereo unspecified): the Percent Effect stood at 20.5%. As to `COc1ncccc1CN1C[C@@H]2COC[C@]2(COc2cccnc2)C1`, the Percent Effect was 20.5%.

As to `COc1cccc(C(=O)NC(c2ccccn2)[C@H]2CC[C@H](CN)CC2)c1` (stereo partly specified), the Percent Effect came out at 39.1%.

For the compound `CCCn1nc2c(cc1=O)CN(Cc1c(C)noc1C)CC2`, the Percent Effect was 27.3%. As for `CO[C@H]1CCN(C(=O)c2ccsc2)[C@@H]2CN(CC3CC3)C[C@H]12`, the figure is 5.77%. As for `CC(O)CNC(=O)NCc1ccc(N2CCNC(=O)C2)cc1` (stereo unspecified), the Percent Effect worked out at 49.3%. Consider `Cc1c(CN2CCCCC2)c(O)n(CCCO)c(=O)c1C#N`, for which the Percent Effect stood at 45.4%. For the compound `Cn1ncc2c1NC(=O)CC2c1ccccc1Cl` (stereo unspecified), the Percent Effect came to 14.3%. The figure for `COC1CCN(C(=O)Cn2cccc(C(F)(F)F)c2=O)C1` (stereo unspecified) is 18.8%; for `COCCN1CCCn2cnc(CNC3CCCC3)c2C1` it is 77.8%; for `Cn1cc(N2C(=O)CC[C@@H]3[C@H]2CCN3Cc2nccs2)cn1` it is 9.72%. Take `COCCNC(=O)[C@H]1CN(Cc2scnc2C)C[C@H]2OCC[C@@H]12`: the Percent Effect was determined as 13.3%. With `CN1[C@@H](C(=O)NCC2CC2)C[C@H]2CN(Cc3cccc(C#N)c3)C[C@H]21`, the Percent Effect turned out to be 17.4%. For `COCCN1C(=O)CC[C@]12CC[C@@H](NC(=O)c1cnccn1)CC2`, the Percent Effect was -179%.

In the case of `Cn1cc(CN2CCC[C@]3(C(=O)O)CN(c4ncccn4)C[C@@H]3C2)cn1`, the Percent Effect turned out to be 27.8%.

In the case of `CN(CCOc1ccccc1)C(=O)Nc1cccn(C)c1=O`, the Percent Effect came to 112%. The figure for `O=C(c1cc(-c2ccco2)nc2c(Cl)cccc12)N1CCS(=O)(=O)CC1` is 15%.

`Cc1nnc2n1CCN(C(=O)c1ccc(Cn3cccc3)cc1)C2`: the Percent Effect amounted to 51.7%. As for `O=C(c1cocn1)N1C[C@@H]2CN(CC3CC3)CCO[C@@H]2C1`, the figure is 7.56%; as for `NC(=O)C1=NC2=NS(=O)(=O)c3ccccc3N2N1Cc1ccccc1Cl`, 37.1%. As for `CC(CCc1ccccc1F)C(=O)NS(C)(=O)=O` (stereo unspecified), the figure is 16.9%; as for `Cc1ccn(C)c(=O)c1NC(=O)N(C)Cc1cccc(OC(C)C)c1`, 77.5%; as for `Cn1nc2c(cc1=O)CN(Cc1nc(-c3ccsc3)no1)CC2`, 27.6%. The figure for `O=C([C@@H]1C[C@@H]2CCN(C3CCOCC3)C[C@H]2O1)N1CCCC1` is 6.94%; for `CN(C)S(=O)(=O)N1C[C@@H]2CC[C@H](C1)N(CCC(=O)NCc1ccco1)C2` it is 13.6%; for `CCn1cc(CNc2ccc(Br)c(OC)c2)cn1` it is 16.9%. As to `Cc1ccccc1CC(C)(C)NC(=O)COc1cccc(C(N)=O)c1`, the Percent Effect was determined as 22.1%.

As to `COCCN1CC[C@H]2CN(Cc3ccc(C)s3)C[C@@H]2C1=O`, the Percent Effect stood at 7.69%. For the compound `O=C(N[C@@H]1CN(c2ncccn2)[C@@H]2CCCO[C@@H]21)c1cnccn1`, the Percent Effect amounted to 18.9%. With `O=C(c1ccc2nccnc2c1)N1CCN(CCO)[C@@H]2CS(=O)(=O)C[C@@H]21`, the Percent Effect is 3.97%. As for `Cc1cc2nc(SCC(=O)N3CCCCC3)n(C)c(=O)c2[nH]1`, the figure is 10.5%; as for `COc1ccccc1N1CCN(c2nc(N)nc3[nH]cnc23)CC1`, 21.7%; as for `CC(C)c1nnc(N2C[C@@H]3CC[C@H](C2)N(Cc2ccccc2)C3)s1`, 59.5%. For the compound `CN1[C@H](Cn2cncn2)C[C@@H]2CN(C3CCOCC3)CC[C@@H]21`, the Percent Effect is 20%. Consider `COc1ccc(CN2C[C@H]3CN(Cc4ccncc4)C(=O)[C@H]3C2)cc1`, for which the Percent Effect amounted to 21.4%. For `Cc1ccncc1NC(=O)C1CSc2ncc(C)c(=O)n2C1` (stereo unspecified), the Percent Effect was 15.4%. The figure for `Cc1ccc(NC2CCN(C(=O)CCc3ccco3)CC2)nn1` is 27.7%; for `Cc1nc(C)n(CC2CCCN2Cc2nc(C)c3ccccc3n2)n1` (stereo unspecified) it is 56.5%; for `Cn1ccnc1CN1C(=O)CO[C@H]2CN(CCCc3ccccc3)C[C@H]21` it is 17.6%. On to `O=C1CC[C@H](C(=O)Nc2cnn(-c3ccccc3Br)c2)N1`, for which the Percent Effect is 7.32%.

Take `Cc1ccc(C(=O)N2CC[C@@]3(O)CCN(C(=O)N(C)C)C[C@H]3C2)cc1Cl`: the Percent Effect was determined as -2.13%. As for `CN(C)S(=O)(=O)N1CC[C@]2(O)CCN(c3cc(C#N)ccn3)C[C@@H]2C1`, the Percent Effect worked out at 15.7%. As for `COc1ccc(OC)c(C2CC(=O)Nc3nc(N4CCOCC4)sc32)c1` (stereo unspecified), the Percent Effect was 102%. The figure for `CC(C)n1nc2c(cc1=O)CN(Cc1nc(-c3ccco3)no1)CC2` is 2.67%; for `CCc1ccc2c(C3CN(CC4CCC4)C3)ncn2c1` it is 69.8%. As for `CN1C[C@@H](F)[C@@H](OCc2nc3ccc(C#N)cc3[nH]2)C1`, the figure is 25%; as for `Cc1ccc(Cl)cc1NC(=O)Cn1cc(C(=O)O)ccc1=O`, 6.67%; as for `COc1ccc(CN2C[C@@H]3COC[C@]3(CN(C)C)C2)cc1`, 17.6%. As for `Cc1ccsc1C(=O)Nc1cc(Br)c(=O)n(C)c1`, the figure is 107%.

With `COc1cccn(Cc2nnc(-c3cccc(F)c3)o2)c1=O`, the Percent Effect came out at 91.8%. Consider `CC(C)c1cc(NC(=O)CN2CCc3nn(C)c(=O)cc3C2)on1`, for which the Percent Effect worked out at 78.8%. The figure for `COCCOc1ccccc1C(=O)N1CCCCC1c1nccs1` (stereo unspecified) is 50%.

Consider `CCOc1ccc2nc(CN3CCC(CN)C3)ccc2c1` (stereo unspecified), for which the Percent Effect came to 52.2%.

Turning to `O=C(c1ccc(F)cc1)N1C[C@@H]2CCN(c3cccnc3)C[C@@H]2C1`, the Percent Effect turned out to be 20.6%.

`CN1C(=O)[C@H]2CC[C@@H]1CN(C(=O)Nc1cccc3ccccc13)C2`: the Percent Effect is 68.6%. The figure for `CN(C)C(=O)NC[C@H]1OC[C@@H]2CCN(Cc3ccoc3)C[C@@H]21` is -1.89%. The figure for `COCC1c2c(cnn2C)CCN1C(=O)c1cscn1` (stereo unspecified) is 11.7%; for `CN(C)c1nccc(N2CCO[C@H]3CN(Cc4nccn4C)C[C@H]32)n1` it is 3.19%.

For `O=C(Nc1cccn(Cc2ccccc2)c1=O)c1ccncc1F`, the Percent Effect is 68.6%.

Consider `COCCN1CCO[C@@H]2CN(Cc3sccc3C)C[C@@H]2C1`, for which the Percent Effect is 0.84%.

For the compound `Fc1cnc(N2C[C@H]3CCC[C@@]3(COc3ccccn3)C2)nc1`, the Percent Effect stood at 0%.
